Rows were chosen to be rich in hits. Some 0.83% of all compounds tested hit in one or more screens of this group.
Prostate diff = activators of LNCaP prostate cell differentiation, primary screen, flow cytometry side scatter | AID 795, 2007 | actives 0.56% (n = 24,000) | 4 d | side scatter shift, % at 10 µM;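 active means side scatter shift above 30%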;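 further: androgen-responsive LNCaP prostate cancer cells in charcoal-stripped serum medium; percent of cells past a gate set so DMSO wells show 10% shift; higher shift means more granular cells and more differentiation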
QS inhibitor = S. aureus quorum sensing inhibitors, primary screen, RNAIII-GFP reporter, flow cytometry. S. aureus RN6390 RNAIII-GFP reporter, AIP-induced, flow cytometry 3 h. inhibition, % at 2 µM. actives 0.3% (n = 24,000). AID 527, 2006;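 active means share of bacteria positive for the green fluorescent reporter and its mean brightness both inhibited by 50% or more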;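 further: 0% = AIP-stimulated control and 100% = unstimulated bacteria without AIP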
* hit, by the source's call.

SMILES | Prostate diff | QS inhibitor
Cc1ccc(CS(=O)(=O)CCC(=O)NCCN2CCCC2)cc1 | 11 | -4
CCc1ccc(NC(=O)CCNS(=O)(=O)c2cccc3nonc23)cc1 | 5 | -1
CCc1c(C)sc(NC(=O)c2cc(C)on2)c1C#N | 2 | 90*
CSc1ccc(C2C(C#N)=C(N)Oc3c2ccc(=O)c2c(C)oc(C)c32)cc1 (stereo not given) | 33* | 0
Cc1ccccc1-c1nc(CN2CCC(C(=O)NCCCN3CCOCC3)CC2)c(C)o1 | 16 | 1
O=C(Cn1ncn2c(cc3ccccc32)c1=O)NCCC1=CCCCC1 | 0 | -7
CN1CCN(c2ccccc2NS(=O)(=O)c2ccc3c(c2)CCN3C(=O)C2CCC2)CC1 | 46* | 4
COc1ccc(C(NC(=O)CNC(C)=O)C(=O)Nc2ccc3c(c2)OCCO3)cc1 (stereo not given) | 5 | -2
CCN(CCCNC(=O)CN1C(=O)COc2ccccc21)c1cccc(C)c1 | 9 | -1
CCOc1ccccc1NC(=O)Cn1nnc(C(=O)Nc2ccccc2Cl)c1N | 10 | 4
COc1ccccc1CNC(=O)C1CCN(Cc2nc(-c3cccc(Cl)c3)oc2C)CC1 | 7 | 2
CC(Oc1ccccc1)C(=O)Nc1ccc(S(=O)(=O)NCC2CCCO2)cc1 (stereo not given) | 10 | 2
CCN(CC)Cc1c[nH]c2c(C(=O)OC)cccc12 | 3 | 0
Cc1ccc(-n2c(Cc3cccn3C)nnc2SCC(=O)NCc2ccc3c(c2)OCO3)cc1 | 8 | 5
COc1ccccc1NC(=O)c1nc[nH]c1C(=O)Nc1ccccc1OC | 35* | 1
CCOC(=O)CSc1nc(-c2ccc(OC)cc2)ns1 | 16 | -4
COC(=O)N1CC(=O)N(OC)C1c1ccc(Cl)cc1Cl (stereo not given) | 9 | 3
CC(C)N=c1cc2n(-c3ccc(Cl)cc3)c3ccccc3nc-2cc1Nc1ccc(Cl)cc1 | 1 | 70*
Cc1oc(-c2ccc(Cl)cc2)nc1CN1CCC(C(=O)N2CCN(Cc3ccccc3)CC2)CC1 | 78* | 0
CCCNC(=O)C1CC(=O)N(c2ccc(OCC(=O)Nc3cc(C)cc(C)c3)cc2)C1 (stereo not given) | 6 | 0
Cc1ccc(-c2noc(CCC(=O)NCCN3CCN(Cc4ccccc4)CC3)n2)cc1 | 21 | -3
CCN(CC)CCCN1C(=O)C(=O)/C(=C(/O)c2ccccc2)C1c1ccccn1 (stereo not given) | 6 | -2
CC(=O)Oc1c(S(=O)(=O)c2ccc(C)cc2)c(C)nn1C(C)(C)C | 1 | 78*
CCN1CCN(C(c2cccs2)C(C)NS(=O)(=O)c2ccc(Br)cc2)CC1 (stereo not given) | 32* | -4
CCOc1ccccc1N1CCN(S(=O)(=O)c2cccc3nsnc23)CC1 | 7 | 0
SMILES | Prostate diff | QS inhibitor
Cc1ccc(S(=O)(=O)c2c(C)nn(C(C)(C)C)c2OC(=O)c2ccco2)cc1 | 14 | -19
CCc1ccc(-c2nc(CN3CCC(C(=O)NCc4ccccc4OC)CC3)c(C)o2)cc1 | 18 | 2
COc1ccccc1CNC(=O)C1CCN(Cc2nc(-c3ccc(Cl)cc3)oc2C)CC1 | 32* | 1
Cc1ccccc1-c1nc(CN2CCC(C(=O)NCCCN3CCCC3)CC2)c(C)o1 | 65* | 0
COC(=O)C1=C(C)NC(=O)CC1c1cccc(Cl)c1Cl (stereo not given) | 10 | 8
Cn1cccc1Cc1nnc(SCC(=O)Nc2ccccc2)n1-c1ccc(F)cc1 | 4 | 61*
CCOc1ccc(CCNC(=O)c2cc3sccc3n2C)cc1OCC | 8 | -1
COc1cccc(-c2nn(C)c3sc(C(=O)NCc4ccccn4)cc23)c1 | 3 | 0
COc1ccc(-c2noc(CN(C(=O)C(C)(C)C)C(C)C)n2)cc1 | 4 | 0
COc1cccc(OCC(=O)Nc2c(C(=O)Nc3ccc(OC)cc3OC)oc3ccccc23)c1 | 36* | 2
CC(=O)c1ccc(N2CCN(C(=O)c3cc4c(-c5ccccc5F)nn(C)c4s3)CC2)cc1 | 8 | -1
Cn1cccc1Cc1nnc(SCC(=O)Nc2ccc(F)cc2)n1-c1ccc(F)cc1 | 8 | -7
Cc1cc(NC(=O)CC(CN(C)S(=O)(=O)c2ccccc2)c2ccccc2)no1 (stereo not given) | 14 | 0
CCn1cc(C(=O)Nn2cnnc2)c(=O)c2ccc(C)nc21 | 9 | 1
N=c1c(C(=O)NCc2ccccc2)cc2c(=O)n3ccccc3nc2n1Cc1ccco1 | 11 | 7
c1ccc(-c2ccc(C(c3ccccc3)n3ccnc3)cc2)cc1 (stereo not given) | 3 | 58*
Cc1ccccc1-c1nc(CN2CCC(C(=O)NCCCN3CC(C)CC(C)C3)CC2)c(C)o1 (stereo not given) | 75* | 8
Cc1ccccc1-c1nc(CN2CCC(C(=O)NCc3ccco3)CC2)c(C)o1 | 14 | 3
CC(CCc1ccccc1)NC(=O)C1CCN(S(=O)(=O)c2cnc[nH]2)CC1 (stereo not given) | 7 | 2
CCCc1cc(C(=O)Nc2sc(C)c(CC)c2C#N)no1 | 15 | 6
COC(=O)c1ccc(CSc2ncnc3c2nnn3-c2ccc(OC)cc2)o1 | 14 | -1
CC1CCN(S(=O)(=O)c2ccc3c(c2)oc(=O)n3CC(=O)NCc2ccc3c(c2)OCO3)CC1 | 20 | 67*
COC(=O)C1=C(C(=O)c2ccc(C)cc2)C(c2ccc(OC)c(OC)c2)n2nnnc2N1 (stereo not given) | 4 | 0
CCOC(=O)c1c(-c2ccc(C)o2)csc1NC(=O)CN1CCN(CC)CC1 | 34* | 0
COc1cccc(-c2nn(C)c3sc(C(=O)Nc4ccc5c(c4)OCCO5)cc23)c1 | 24 | 82*
SMILES | Prostate diff | QS inhibitor
O=C(CCNS(=O)(=O)c1cccs1)NCc1ccco1 | 6 | -1
CCc1ccc(-c2nc(CN3CCC(C(=O)NCCc4ccc(OC)c(OC)c4)CC3)c(C)o2)cc1 | 32* | 0
Cc1ccc(S(=O)(=O)c2c(C)nn(C(C)(C)C)c2OC(=O)c2ccc(Br)o2)cc1 | 8 | 52*
O=C(CSc1oc(-c2ccco2)nc1S(=O)(=O)c1ccc(Cl)cc1)NCC1CCCO1 (stereo not given) | 2 | -1
O=C(c1ccc2c(c1)OCO2)N(c1ccc(Cl)cc1)C1C=CS(=O)(=O)C1 (stereo not given) | 10 | 3
CC(=O)Nc1nonc1NC(=O)CSc1ncn[nH]1 | 5 | 0
Cc1oc(-c2ccc(Cl)cc2)nc1CN1CCC(C(=O)N2CCc3ccccc3C2)CC1 | 11 | 10
O=C(C1CCC1)N1CCc2cc(S(=O)(=O)NC3CCCC3)ccc21 | 8 | -4
O=C(N1CCOCC1)C(F)(F)C(=O)N1CCOCC1 | 9 | 2
Cc1ccccc1-c1nc(CN2CCC(C(=O)N3CCN(c4ccccn4)CC3)CC2)c(C)o1 | 3 | 12
CCOc1ccccc1NC(=O)c1nc[nH]c1C(=O)Nc1ccccc1OCC | 64* | -1
O=C(Cc1coc(-c2ccc(F)cc2)n1)N1CCOCC1 | 30* | -4
O=C(Cc1coc(-c2ccc(F)cc2)n1)NC1CCCCC1 | 14 | -2

From PubChem BioAssay
